In PubChem BioAssay AID652172 (National Center for Advancing Translational Sciences (NCATS), 2013):
This is one part of the list. Results filed as inconclusive are left out. Activity calls are given as the source filed them. Calls come from the whole dose curve; as a rule, active = well fitted inhibition curve with a large enough effect; inconclusive = small, poorly fitted or top-dose-only effect; inactive = flat fitted curve, though single readings scatter.

target: Ubiquitin carboxyl-terminal hydrolase 2 (Homo sapiens) (UniProt O75604); test: Confirmation Assay for Inhibitors of Ubiquitin-specific Protease USP2a Using CHOP2 as the Reporter: K633; conditions: USP2 cleavage of DiUb K63-3IQF, fluorescence kinetic
Text: Homeostasis of cellular proteins is maintained through a combination of synthesis and degradation. The pathway that accounts for the majority of protein degradation is the ubiquitin-proteasomal pathway. Ubiquitin (Ub) is highly conserved in all cells and the generation of a multi-Ub chain typically targets proteins for degradation by the proteasome. However, ubiquitination is highly reversible and dynamic. Deubiquitination, the reverse process, is catalyzed through the action of enzymes referred to as isopeptidases or deubiquitinating enzymes (DUBs). This group of enzymes is collectively responsible for maintaining adequate pools of free ubiquitin and regulating the ubiquitination status of cellular proteins. The class of DUBs referred to as the ubiquitin-specific proteases (USP) family functions endoproteolytically to cleave Ub chains from a wide range of protein substrates. […] Confirmed qHTS active compounds were tested in an orthogonal USP2 assays utilizing a di-ubiquitin substrate labeled with a quencher on one ubiquitin and a fluorescent compound on the other, i.e. the substrate has internally quenched fluorescence or IQF (Lifesensors). In the presence of active USP2, the diubiquitin (DiUb) is cleaved and the fluorescence at 598 nm increases. […] Upon inhibition of USP2, the fluorescence signal from cleaved substrate increases less over time than in the absence of an inhibitor. […]

Sequence of Ubiquitin carboxyl-terminal hydrolase 2 (Homo sapiens) (O75604 whole entry, looked up): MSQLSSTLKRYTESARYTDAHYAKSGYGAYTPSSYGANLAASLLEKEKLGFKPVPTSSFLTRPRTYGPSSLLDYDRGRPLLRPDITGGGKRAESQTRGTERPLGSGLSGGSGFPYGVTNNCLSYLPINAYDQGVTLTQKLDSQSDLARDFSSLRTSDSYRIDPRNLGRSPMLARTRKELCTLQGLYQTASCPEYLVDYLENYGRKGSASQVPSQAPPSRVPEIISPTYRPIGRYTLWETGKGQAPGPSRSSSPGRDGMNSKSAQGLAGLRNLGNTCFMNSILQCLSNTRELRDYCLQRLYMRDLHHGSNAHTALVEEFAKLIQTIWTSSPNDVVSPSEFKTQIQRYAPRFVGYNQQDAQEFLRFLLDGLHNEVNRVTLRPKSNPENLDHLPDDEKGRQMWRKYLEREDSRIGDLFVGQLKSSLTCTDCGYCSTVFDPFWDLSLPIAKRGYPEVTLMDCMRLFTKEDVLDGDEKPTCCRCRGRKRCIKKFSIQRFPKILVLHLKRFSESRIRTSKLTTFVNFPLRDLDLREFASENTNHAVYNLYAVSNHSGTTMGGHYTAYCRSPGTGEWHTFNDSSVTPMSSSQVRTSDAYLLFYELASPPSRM

SMILES	Potency
Cc1ccc(-c2cc(C(=O)Nc3ncco3)c3ccccc3n2)cc1C	3.43 µM (active)
